Measurements: PubChem BioAssay (EPA / NIEHS)
Inconclusive results are not listed. Calls of active or inactive are those of the source. Rule for the calls, unless noted: active = hit-call score of the fitted dose curve at least 0.9, where 1 is the maximum; inactive = score below 0.9.

What was measured:
[1] = molecular target: Ratio of Nucleoli Translocation and Cytoplasm, AR (gene 367) (UniProt P10275); assay: UPITT_HCI_U2OS_AR_TIF2_Nucleoli_Cytoplasm_Ratio_Agonist: University of Pittsburgh U2OS Androgen Receptor-Transcriptional Intermediary Factor 2 (AR-TIF2) Agonism High Content Imaging Assay for Ratio of Nucleoli Translocation and Cytoplasm (AID 2284000; active = hit-call score of the fitted dose curve at least 0.9, where 1 is the maximum;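 note: hits raise the red nucleolar to cytoplasm ratio above vehicle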)
Summary of the method: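 Primary screen at 20 uM final (0.2% DMSO), then triplicate confirmation and dose-response from 0.195 to 50 uM final (0.5% DMSO). Cells: U2OS with AR-RFP and TIF2-GFP. Endpoint is the nucleoli/cytoplasm red-fluorescence ratio, gain-of-signal vs DMSO.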

[2] = CCTE_Harrill_HTTr_Viability_MCF7: CCTE's 6-hour Cell Viability Assessment for the High-Throughput Transcriptomics (HTTr) Platform, in MCF-7 cells cultured in DMEM + 10% fetal bovine serum, Harrill Lab (AID 2284010)
Summary of the method: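 PI exclusion, high-content imaging; 8-pt dilution series, 6 h exposure; bidirectional fit vs DMSO (neg. ctrl/baseline); gain of signal = loss of membrane integrity.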

[3] = CCTE_Harrill_HTTr_Apoptosis_MCF7: CCTE's 6-hour Apoptosis Assessment for the High-Throughput Transcriptomics (HTTr) Platform, in MCF-7 cells cultured in DMEM + 10% fetal bovine serum, Harrill Lab (AID 2284011)
Summary of the method: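 Apoptosis in MCF-7 cells grown in DMEM with 10% fetal bovine serum was scored after a six hour exposure by high content imaging of caspase-3/7 activation (CellEvent Caspase 3/7 Green), with DMSO serving as negative control and baseline.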

[4] = CCTE_Harrill_HTTr_CellCount_MCF7: CCTE's Cell Proliferation Assessment for the High-Throughput Transcriptomics (HTTr) Platform, Harrill Lab (AID 2284012; active = hit-call score of the fitted dose curve at least 0.9, where 1 is the maximum;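 note: count of Hoechst-stained nuclei per well by high-content imaging in MCF-7 cells; cells exposed to compound for six hours; intended direction is loss of nuclei count meaning fewer cells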)
Summary of the method: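 Readout: Hoechst nuclear count by high-content imaging. MCF-7, 8-point dilution series, 6 h exposure. Bidirectional fit vs DMSO baseline.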

[5] = molecular target: Ratio of Nucleoli Translocation and Cytoplasm, AR (gene 367) (UniProt P10275); assay: UPITT_HCI_U2OS_AR_TIF2_Nucleoli_Cytoplasm_Ratio_Antagonist: University of Pittsburgh U2OS Androgen Receptor-Transcriptional Intermediary Factor 2 (AR-TIF2) Antagonism High Content Imaging Assay for Ratio of Nucleoli Translocation and Cytoplasm (AID 2283999; active = hit-call score of the fitted dose curve at least 0.9, where 1 is the maximum;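 note: antagonists lower the DHT-driven ratio of nucleolar to cytoplasmic red signal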)
Summary of the method: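 Read-out is the ratio of nucleolar to cytoplasmic AR-RFP fluorescence, imaged by high-content microscopy in U2OS cells coexpressing TIF2-GFP. Single-point 20 uM screen, triplicate confirmation, then 0.195–50 uM dose response; activity referenced to DHT baseline.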

[6] = CCTE_Shafer_MEA_acute_firing_rate_mean: CCTE's Neural Acute Assay for Mean Firing Rate, Shafer Lab (AID 2284009);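 note: analyzed for loss of signal so actives lower firing rate relative to DMSO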
Summary of the method: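 Spontaneous spiking of primary rat cortical networks, DIV 13/15, 37 C. Compound 0.03-40 uM, n ≥3 wells; 40 min baseline vs 40 min treated. Endpoint fitted in loss-of-signal direction against DMSO.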

[7] = CCTE_Shafer_MEA_acute_burst_number: CCTE's Neural Acute Assay for Single-Electrode Bursts, Shafer Lab (AID 2284013)
Summary of the method: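 Burst totals were derived with adaptive spike detection (8x rms threshold) on filtered signals from rat cortical cultures; change relative to pre-treatment baseline after 40-min compound exposure (0.03-40 uM) was fitted in the negative direction against DMSO.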

[8] = CCTE_Shafer_MEA_acute_burst_duration_mean: CCTE's Neural Acute Assay for Mean Burst Duration, Shafer Lab (AID 2284014);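 note: hits are decreases in mean burst duration relative to DMSO controls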
Summary of the method: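 Acute exposure of mature rat cortical networks (DIV 13 or 15) grown on microelectrode arrays to 0.03-40 uM compound. Mean burst duration compared with the 40-min pre-dose baseline over a 40-min post-dose recording at 37 C.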

[9] = CCTE_Shafer_MEA_acute_per_burst_spike_number_mean: CCTE's Neural Acute Assay for Average Number of Spikes Per Burst, Shafer Lab (AID 2284015);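 note: hits are decreases in mean spikes per burst versus baseline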
Summary of the method: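 Read-out: percent change in mean spikes per burst, each well's post-exposure 40-min recording versus its own 40-min baseline. Rat cortical cultures, DIV 13 or 15, compounds 0.03-40 uM; DMSO is negative control, loss-of-signal fitting.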

[10] = CCTE_Shafer_MEA_acute_interburst_interval_mean: CCTE's Neural Acute Assay for Mean Interburst Interval, Shafer Lab (AID 2284016);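 note: percent change of mean interburst interval versus each well's own pre-dose baseline; curves fitted for decrease in interburst interval relative to DMSO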
Summary of the method: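 Rat cortical cultures, DIV 13/15; 20 min equilibration, 40 min baseline, compound 0.03-40 uM, 40 min re-recording, 37 C. Spikes detected at 8x rms noise (300-5000 Hz band-pass). Endpoint: % change in interburst interval, fitted in loss direction vs DMSO.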

[11] = CCTE_Shafer_MEA_acute_burst_percentage_mean: CCTE's Neural Acute Assay for Percentage of Spikes in a Burst, Shafer Lab (AID 2284017);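 for AC50: curve fitted for loss of signal so potency reflects decreased burst percentage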
Summary of the method: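 Rat cortical cultures, DIV 13/15, 37 C. Spikes detected at 8x rms noise (300-5000 Hz band-pass). Burst spikes/total spikes averaged across electrodes per well; % change post- vs pre-treatment (40 min each), loss-of-signal fit vs DMSO.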

[12] = CCTE_Shafer_MEA_acute_burst_percentage_std: CCTE's Neural Acute Assay for Standard Deviation of Burst Percentage, Shafer Lab (AID 2284018);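 note: fitted in the negative direction so actives lower burst percentage SD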
Summary of the method: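 Primary rat cortical neurons on 16-electrode MEA wells were recorded 40 min at baseline (DIV 13 or 15), then 40 min after compound (0.03-40 uM), at 37 C. Well value is SD across electrodes of spikes-in-bursts/total spikes; endpoint is percent change, DMSO-referenced.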

[13] = CCTE_Shafer_MEA_acute_per_network_burst_spike_number_std: CCTE's Neural Acute Assay for Standard Deviation of Number of Spikes in a Network Burst, Shafer Lab (AID 2284020);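 note: fitted for decrease in spike-number SD versus DMSO so actives lower it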
Summary of the method: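 Acute MEA exposure, rat cortical neurons, 0.03-40 uM. Per-well % change versus own baseline; DMSO as negative control.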

[14] = CCTE_Shafer_MEA_acute_network_burst_percentage: CCTE's Neural Acute Assay for Percentage of Network Bursts, Shafer Lab (AID 2284022);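 note: curves fitted for loss so actives lower network burst percentage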
Summary of the method: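 On DIV 13 or 15, at least three wells of rat cortical neurons per compound are dosed at 0.03-40 uM. Spontaneous firing is detected at 8x rms noise for 40 min before and after dosing at 37 C. The percent change in network-burst spike share is reported.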

[15] = CCTE_Shafer_MEA_acute_cross_correlation_area: CCTE's Neural Acute Assay for Area of Cross Correlation, Shafer Lab (AID 2284024);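 note: area under pooled inter-electrode spike cross-correlation near zero lag as percent change from own baseline; curves fitted for loss of cross-correlation area so actives lower synchrony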
Summary of the method: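 Extracellular recordings from cultured rat cortical neurons measure network synchrony as cross-correlation area; each well's post-compound value (0.03-40 uM, 40 min) is compared with its own 40 min baseline to give percent change.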

[16] = CCTE_Shafer_MEA_acute_cross_correlation_HWHM: CCTE's Neural Acute Assay for Cross Correlation at Half Width at Half Maximum, Shafer Lab (AID 2284026);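 note: percent change per well from pre-dose baseline in spike cross-correlogram half width; hits are a decrease in cross-correlogram half width relative to DMSO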
Summary of the method: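 Percent change in cross-correlogram half width at half maximum, narrower meaning more synchrony, was derived per well from paired 40-min recordings before and during exposure to 0.03-40 uM compound in rat cortical cultures at 37 C.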

[17] = CCTE_Shafer_MEA_acute_synchrony_index: CCTE's Neural Acute Assay for Synchrony, Shafer Lab (AID 2284027);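 note: network synchrony index of spontaneous spiking in primary rat cortical neurons on MEAs; fitted for loss of signal so actives lower synchrony relative to DMSO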
Summary of the method: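 Rat cortical cultures, DIV 13/15; spikes detected at 8x rms noise, 300-5000 Hz band-pass. Compound 0.03-40 uM, ≥3 wells; 40-min pre- and post-exposure recordings, 37 C. Readout: % change in synchrony index; loss-of-signal fit vs DMSO.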

[18] = molecular target: Estrogen receptor (Homo sapiens) (UniProt P03372); assay: CCTE_Deisenroth_AIME_96WELL_LUC_Active: CCTE's 96-well Estrogen Receptor Transactivation Assay with AIME metabolic competence (ERTA luciferase; metabolism positive), Deisenroth Lab (AID 2284023; active = hit-call score of the fitted dose curve at least 0.9, where 1 is the maximum)
Summary of the method: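 Metabolism-positive mode: induced rat hepatic S9 in alginate microspheres conditions test solutions (0.002 - 200 uM, 10 points) for 2 hours. VM7Luc4E2 ER luciferase reporter cells then exposed 24 h; positive-direction fit against 17beta-estradiol, n=4 typical.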

[19] = molecular target: Estrogen receptor (Homo sapiens) (UniProt P03372); assay: CCTE_Deisenroth_AIME_96WELL_LUC_Inactive: CCTE's 96-well Estrogen Receptor Transactivation Assay without AIME metabolic competence (ERTA luciferase; metabolism negative), Deisenroth Lab (AID 2284025; active = hit-call score of the fitted dose curve at least 0.9, where 1 is the maximum)
Summary of the method: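 Metabolism-negative arm: chemicals (0.002–200 uM, 10 points) incubated 2 h with alginate-water microspheres, then medium moved onto VM7Luc4E2 cells for 24 h luciferase read-out. Positive direction vs 17beta-estradiol; n≥4 experiments.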

Measured: AC50

Chain of Ratio of Nucleoli Translocation and Cytoplasm, AR (gene 367) (P10275 whole entry, looked up): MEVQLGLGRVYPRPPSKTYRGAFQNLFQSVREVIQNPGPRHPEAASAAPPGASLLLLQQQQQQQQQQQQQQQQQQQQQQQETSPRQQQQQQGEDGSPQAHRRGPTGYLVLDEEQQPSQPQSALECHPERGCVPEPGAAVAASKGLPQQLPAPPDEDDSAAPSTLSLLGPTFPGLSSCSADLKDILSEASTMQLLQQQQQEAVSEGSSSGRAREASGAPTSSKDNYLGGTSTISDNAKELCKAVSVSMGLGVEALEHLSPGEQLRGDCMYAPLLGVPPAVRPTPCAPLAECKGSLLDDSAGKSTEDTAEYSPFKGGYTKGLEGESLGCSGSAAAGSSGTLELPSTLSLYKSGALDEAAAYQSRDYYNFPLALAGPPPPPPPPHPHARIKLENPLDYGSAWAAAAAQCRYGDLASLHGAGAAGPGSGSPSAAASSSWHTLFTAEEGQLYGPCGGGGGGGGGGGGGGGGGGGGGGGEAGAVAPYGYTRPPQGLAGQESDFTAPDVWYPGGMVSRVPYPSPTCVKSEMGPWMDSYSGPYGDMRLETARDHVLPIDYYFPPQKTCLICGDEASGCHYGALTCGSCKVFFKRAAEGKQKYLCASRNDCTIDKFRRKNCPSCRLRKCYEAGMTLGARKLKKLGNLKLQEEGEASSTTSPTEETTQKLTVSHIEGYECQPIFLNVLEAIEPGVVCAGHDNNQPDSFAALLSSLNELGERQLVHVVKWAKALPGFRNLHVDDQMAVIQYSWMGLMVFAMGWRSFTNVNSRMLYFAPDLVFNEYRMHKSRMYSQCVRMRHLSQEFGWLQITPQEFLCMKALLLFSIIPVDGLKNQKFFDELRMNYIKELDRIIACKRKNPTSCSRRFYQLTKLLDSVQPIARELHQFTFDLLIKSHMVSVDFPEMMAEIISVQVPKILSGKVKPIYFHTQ
Chain of Estrogen receptor (Homo sapiens) (P03372 whole entry, looked up): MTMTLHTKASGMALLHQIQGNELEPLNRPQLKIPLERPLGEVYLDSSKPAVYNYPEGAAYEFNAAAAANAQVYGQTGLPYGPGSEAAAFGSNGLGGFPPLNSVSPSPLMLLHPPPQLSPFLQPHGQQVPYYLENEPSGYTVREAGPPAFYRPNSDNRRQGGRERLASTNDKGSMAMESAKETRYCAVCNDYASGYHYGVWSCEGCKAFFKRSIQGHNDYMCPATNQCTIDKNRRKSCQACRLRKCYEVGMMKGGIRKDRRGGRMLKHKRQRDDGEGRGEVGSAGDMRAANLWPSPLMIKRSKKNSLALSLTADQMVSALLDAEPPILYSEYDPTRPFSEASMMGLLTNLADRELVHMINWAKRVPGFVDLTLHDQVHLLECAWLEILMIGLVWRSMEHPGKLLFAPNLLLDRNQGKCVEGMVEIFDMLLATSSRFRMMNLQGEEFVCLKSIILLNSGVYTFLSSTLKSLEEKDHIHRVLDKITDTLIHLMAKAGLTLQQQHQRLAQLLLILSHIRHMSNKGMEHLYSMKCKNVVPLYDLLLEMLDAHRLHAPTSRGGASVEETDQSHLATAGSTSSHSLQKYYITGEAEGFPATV

CC(=O)OC1CCCCC1C(C)(C)C (centres undefined)
inactive: [1] | [2] | [3] | [4]

CCCCCCCC(=O)OCC(COC(=O)CCCCCCC)OC(=O)CCCCCCC
inactive: [2] | [3]

CN(C)Cc1cc(CN(C)C)c(O)c(CN(C)C)c1
inactive: [5] | [1]

CC1(C)CC(O)CC(C)(C)N1[O]
inactive: [6] | [2] | [3] | [4] | [7] | [8] | [9] | [10] | [11] | [12] | [13] | [15] | [16] | [17]
active: [14] 0.0204 µM

CC(CCC(=O)O)(c1ccc(O)cc1)c1ccc(O)cc1
inactive: [6] | [7] | [8] | [9] | [10] | [11] | [12] | [13] | [14] | [15] | [16] | [17]

c1ccc(Nc2cccc3ccccc23)cc1
active: [6] 0.979 µM | [7] 1.25 µM | [8] 15 µM | [9] 5.6 µM | [10] 11.7 µM | [11] 4.86 µM | [13] 1.86 µM | [14] 27.8 µM | [18] 17.7 µM | [15] 0.465 µM | [19] 12.7 µM | [16] 5.12 µM | [17] 8.24 µM
inactive: [12]

C=C1C[C@H]2[C@@H]3C=C(C)C4=CC(=O)CC[C@]4(C)[C@H]3CC[C@]2(C)[C@@]1(OC(C)=O)C(C)=O
inactive: [5] | [1] | [2] | [3] | [4]

Nc1ccc(C(=O)O)cc1
inactive: [2] | [3]

CC(C)(O)Cc1ccccc1
inactive: [2] | [3] | [4]

NNS(=O)(=O)c1ccc(Oc2ccc(S(=O)(=O)NN)cc2)cc1
inactive: [2] | [3]

O=C(O)C1CCC(C(=O)O)CC1 (centres undefined)
inactive: [2] | [3]

O=C(Oc1ccccc1)c1ccccc1O
inactive: [2] | [3] | [4]

CC1CCC(=O)C1=O (centres undefined)
inactive: [2] | [3]

CC(=O)CCC=C(C)C
inactive: [2] | [3] | [4]

CC(=O)CCC1=C(C)CCCC1(C)C
inactive: [2] | [3] | [4]

CCCCOCCOC(=O)COc1ccc(Cl)cc1Cl
inactive: [2] | [3]

CC(C)(C)NC(=O)[C@H]1CC[C@H]2[C@@H]3CC[C@H]4NC(=O)C=C[C@]4(C)[C@H]3CC[C@]12C
inactive: [2] | [3] | [4]

CC(=O)CC(=O)Nc1ccccc1C
inactive: [2] | [3]

CC12CCC(CC1)C(C)(C)O2
inactive: [2] | [3]

N=C1C=CC(=C(c2ccc(N)cc2)c2ccc(N)cc2)C=C1
active: [2] 1.06 µM
inactive: [3]

COc1cc(O)c(C(=O)c2ccccc2)cc1S(=O)(=O)O
inactive: [2] | [3] | [4]

CCOC(=O)C1=NN(c2ccc(Cl)cc2Cl)C(C)(C(=O)OCC)C1 (centres undefined)
inactive: [2] | [3]

CCCCCCO
inactive: [2] | [3]

Cc1ccc([N+](=O)[O-])cc1N
inactive: [2] | [3]
